# Compounds with a hit are over-represented: about 2.2% of the library has one in this group of screens.
# FXN GAA850 act: frataxin GAA850 promoter activation | activation, % at 6 µM | HEK293 lucGAA850 FXN promoter luciferase reporter, 24 h; percent of 10 µM SAHA response | actives 0.56% (n = 360,000);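 active = activation above the average of all compounds screened plus 3 SD, cutoff fixed separately per campaign, cut at about 7.5% in these data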;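 note: 0% = DMSO wells and 100% = 10 µM SAHA wells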
# GalR3 antag: human GalR3 antagonism; HEK293 GalR3-CNG cAMP membrane potential fluorescence; galR3 body fused to GalR1 C-terminus; inhibition, % at 3 µM; actives 0.44% (n = 360,000);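 active = inhibition above the screen-wide average plus 3 SD, cut at about 13% in these data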;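 note: forskolin and galanin both at EC90 stimulate the cells; cAMP rise reported by CNG channel membrane potential dye signal; 0% = forskolin plus galanin with DMSO and 100% = forskolin alone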
# Target sequence (O60755 1-299 limits assumed): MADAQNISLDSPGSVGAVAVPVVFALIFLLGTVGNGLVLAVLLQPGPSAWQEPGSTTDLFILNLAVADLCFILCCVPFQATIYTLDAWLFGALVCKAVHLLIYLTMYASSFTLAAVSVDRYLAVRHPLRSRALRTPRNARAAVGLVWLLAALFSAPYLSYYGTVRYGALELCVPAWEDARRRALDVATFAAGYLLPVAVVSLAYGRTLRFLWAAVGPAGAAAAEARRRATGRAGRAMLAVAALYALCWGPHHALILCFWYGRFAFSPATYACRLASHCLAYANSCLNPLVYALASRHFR
# HIF activator: HIF pathway transcriptional activation. U2OS HRE-luciferase reporter, luminescence; normalized: DMSO 0%, desferrioxamine 100%. activation, % at 7.5 µM (by protocol). actives 0.32% (n = 300,000);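 active = mean activation of at least 10% of the iron chelator positive control signal, with at least half of replicates also reaching 10%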
# SMARCA2 act: activators of SMARCA2 function | MG213 cells, MMTV-luciferase reporter, dexamethasone, overnight | activation, % at 9.1 µM | actives 1% (n = 370,000) | AID 652017; in the data active = activation above about 7.8%;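 note: 0% = vehicle wells and 100% = reference activator wells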
# Hsp70 activator: transcriptional activators of Hsp70; HeLa Hsp70 promoter luciferase reporter, luminescence; scaled: vehicle 0, proteasome-inhibitor control 100%; activation, % at 10 µM; actives 0.04% (n = 200,000);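 active = activation above the mean across all tested compounds plus 3 SD, cutoff set per campaign, cut at about 5.5% in these data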;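 note: 100% = MG132 at 30 µM as the positive control and 0% = DMSO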
# SMARCA2 act conf: confirmation of SMARCA2 (BRM) function activators. MG213 cells, MMTV-luciferase with dexamethasone, luminescence, overnight; MG213 cells expressing E1A, Rb sequestered; DMSO wells 0%, reference activator 100%. shares compounds with SMARCA2 act. activation, % at 9.1 µM. AID 652260. actives 30% (n = 3,500);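 active = activation above its plate's cutoff, the mean activation of tested wells plus 3 SD, cut at about 7.9% in these data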
# GAL4-VP16 Luc: GAL4-VP16 reporter activation counter-screen; shares compounds with SMARCA2 act; HEK293 GAL4-VP16 pG5luc reporter, luciferase luminescence; scaled: DMSO wells 0%, SAHA wells 100%; activation, % at 9.1 µM; actives 41% (n = 3,500);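 active = activation above the solvent-only control well mean plus 3 SD, averaged across control plates, cut at about 5.2% in these data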
# * marks the source's active call; other numbers are inactive results; nt = not tested or not shown.
SMILES,FXN GAA850 act,GalR3 antag,HIF activator,SMARCA2 act,Hsp70 activator,SMARCA2 act conf,GAL4-VP16 Luc
c1ccc(-c2nnc(-c3ccccc3)o2)cc1,7,0,2,5,0,nt,nt
O=C(Nc1ccccc1)OCCN1C(=O)CCC12CCC(c1ccc(Cl)cc1)CC2 (stereo not given),nt,nt,nt,-2,nt,nt,nt
O=C(OC12CCCN(C1)/C(=C/c1cccc(Cl)c1)C2)c1ccco1 (stereo not given),nt,nt,nt,-4,nt,nt,nt
Cc1ccc(NC(=O)CSc2nnc(-c3cccnc3)s2)cc1,2,1,0,-1,0,nt,nt
CC(=O)Nc1ccc(NCN2C(=O)[C@@H]3[C@H]4CC[C@H](C4)[C@@H]3C2=O)cc1,3,0,0,8.9*,0,-4,0
O=C(Nc1ccc(F)cc1)C(c1ccccc1)N1CCN(c2ccncc2)CC1 (stereo not given),nt,-6,nt,8.3*,nt,2,0
CCOc1ccc2nc(NC(=O)C3CCCO3)sc2c1 (stereo not given),2,-4,0,6,0,nt,nt
CCOC(=O)Cc1nn(Cc2ccc(Cl)cc2)c(=O)c2ccccc12,3,-6,0,8.8*,0,-4,1
COc1ccc(C(=O)N(C)[C@H]2C[C@H]3c4[nH]c5c(-c6ccccc6)cccc5c4CCN3C(=O)[C@H]2[C@H](C)O)cc1,nt,-4,nt,-2,nt,nt,nt
COc1cc2c(c(OC)c1OC)CC(c1ccccc1)=C(c1ccccc1)CC2NC(=O)C(F)(F)F (stereo not given),nt,-6,nt,-2,nt,nt,nt
Clc1ccc([C@H]2OC[C@@]3(CNCCc4c[nH]c5ccccc45)CS[C@H](c4ccc(Cl)cc4)N23)cc1,nt,nt,nt,0,nt,nt,nt
O[C@H](COc1cccc(F)c1)CN1CCC(C(O)(c2ccccc2)c2ccccc2)CC1,nt,nt,nt,-3,nt,nt,nt
COc1ccc(S(=O)(=O)N2CCOCC2)cc1NC(=O)CCNC(=O)c1ccc(Cl)cc1,0,-4,nt,8.1*,nt,-2,-1
Cc1ccc(Cn2cc(CN3[C@@H](Cc4ccccc4)COc4cc(Br)ccc4S3(=O)=O)nn2)cc1,nt,nt,nt,-2,nt,nt,nt
C(=N\Nc1nc(Nc2ccccc2)nc(N2CCOCC2)n1)/c1c[nH]c2ccccc12,nt,-7,0,9.6*,0,1,7.7*
Cc1ccc(O)c(C2=Nc3ccccc3N=C(c3cccc([N+](=O)[O-])c3)C2)c1,5,4,1,8.7*,0,0,1
CC(=O)Nc1cccc(-c2cc(NC(C)=O)c3ncc(-c4cccc(C(C)=O)c4)n3c2)c1,-4,-4,nt,8.9*,nt,4,1
N/C(=N\N=C\c1ccc([N+](=O)[O-])cc1)c1nonc1N,6,-6,1,14*,nt,3,9.1*
COc1ccc(/C=C2\CC3(OC(=O)C4CCCC4)CCCN2C3)cc1 (stereo not given),nt,nt,nt,-6,nt,nt,nt
O=C(COC(=O)c1ccccc1)NC1CCCC1,1,-8,0,10*,nt,4,2
Cn1ccc(NC(=O)c2ccc(Cl)cc2Cl)n1,2,-8,nt,8.6*,nt,5,10*
COc1cc(N)c(Cl)cc1C(=O)OCC(=O)N1c2ccccc2NC(=O)C1(C)C,-1,-4,nt,9.1*,nt,0,0
COC(=O)[C@H](C(C)C)N1Cc2nnn(Cc3ccccc3)c2C=CS1(=O)=O,nt,nt,nt,-2,nt,nt,nt
Cc1cc(C)cc(OC(=O)CS(=O)c2ccc(C(F)(F)F)cc2[N+](=O)[O-])c1 (stereo not given),7,7,2,14*,0,13*,4
Cc1ccc2c(COC(=O)C3=COCCO3)cc(=O)oc2c1,4,-3,-3,8.5*,0,0,8.4*
SMILES,FXN GAA850 act,GalR3 antag,HIF activator,SMARCA2 act,Hsp70 activator,SMARCA2 act conf,GAL4-VP16 Luc
O=C(Nc1nc(-c2nc3ccccc3s2)cs1)c1ccco1,3,4,2,12*,0,9.5*,8.3*
O=C1/C(=C/c2ccncc2)Cc2ccccc21,4,-1,0,0,nt,nt,nt
CCOC(=O)CC[C@H]1CC[C@]2(CCCN(C(=O)c3ccco3)C2)O1,nt,nt,nt,-4,nt,nt,nt
CC(=O)N/C(=C\c1ccc2c(c1)OCO2)C(=O)NC(C(=O)O)c1ccccc1 (stereo not given),1,-8,0,-4,nt,nt,nt
Oc1ccccc1-c1nnc(-c2ccc(C(F)(F)F)cc2)o1,2,-1,-18,9.9*,0,4,6.9*
COc1ccccc1C(=O)NC1CCCCCCC1,-1,-6,4,8.0*,0,5,3
COC(=O)C[C@H]1CC[C@H]2[C@H](COc3ccc(NS(=O)(=O)c4cccc(OC)c4)cc3C(=O)N2C)O1,nt,nt,nt,-2,nt,nt,nt
CCCN1CCN(CCCNC(=O)c2ccc3nc(N4CCCCC4)sc3c2)CC1,4,2,2,13*,nt,14*,13*
Cc1cccn2c(=O)c3cc(C(=O)NCCN4CCOCC4)c(=N)n(CCc4ccccc4)c3nc12,2,-3,0,11*,0,2,1
CCC(=O)N1CCc2cc(Br)c(S(=O)(=O)NCc3ccccc3OC)cc21,nt,nt,nt,3,nt,nt,nt
CCCN1CCCCC(NC(=O)c2ccc(Cl)cc2Cl)C1=O (stereo not given),nt,0,nt,0,nt,nt,nt
COc1ccccc1C(=O)NCCC(=O)NC1CCC(C)CC1 (stereo not given),3,-3,nt,10*,nt,5,0
CCc1ccc(-c2cc3c(=O)n(CC(=O)NCCCN4CCC(Cc5ccccc5)CC4)nc(C)n3n2)cc1,1,1,0,10*,nt,-11,3
CN(Cc1ccc(F)cc1)C(=O)CCc1nnc(-c2ccccc2)o1,4,-6,4,2,0,nt,nt
O=C(COC(=O)c1ccc(Cl)nc1)c1ccc2c(c1)OCCO2,3,-6,4,10*,0,4,3
COc1ccc(-c2cc(NC=O)c3ncc(-c4cccc(C(=O)NCCN(C)C)c4)n3c2)cc1,-2,-6,nt,8.0*,nt,11*,0
O=C(O/N=C1\CCCc2ccccc21)c1ccc(F)cc1,2,-5,0,9.7*,0,5,-1
O=[N+]([O-])c1cc(O)c2ncccc2c1,nt,-2,0,21*,0,1,2
O=C(O)c1cc(N/N=C/c2ccc(-c3ccccc3)cc2)ccc1Cl,3,-7,-33,3,nt,nt,nt
O=C(Nc1ccc(F)cc1)c1ccc2[nH]c(=O)c(=O)[nH]c2c1,0,1,0,8.5*,nt,0,0
COc1ccc(C(=O)N2CCCC(O)C2)cc1OC1CCN(C(C)C)CC1 (stereo not given),0,-3,0,8.2*,nt,4,1
Cc1nc2nc(C)c(NS(=O)(=O)c3ccc4c(c3)CCCC4)c(=O)n2[nH]1,-1,-10,0,8.9*,nt,-2,3
Cc1c(C(=O)OCC(=O)N2CCC(C)CC2)oc2ccccc12,1,-7,2,9.2*,nt,-1,4

# Bioassay records as filed in PubChem BioAssay.
